Over roughly 35,000 sequences, “fluorescence intensity (a.u.)” has its median near 10,000; the highest 2% begin near 52,000. Shown is part of a subset that was picked to be rich in the highest values.
Each sequence was assayed against T1, OsWOX13 (Oryza sativa, UniProt Q5QMM3 1-267) (assay: protein-binding microarray (RPBM); PBS, 2% BSA, 51.3 ng/ul salmon testes DNA, 50 uM zinc acetate, 200 nM TF, 25 C, 1 h; high values mean tight binding). Settings: protein: recombinant; tags: N-terminal polyhistidine and DsRed monomer fusion (pET32a); label: CyDye5-dUTP incorporated in the synthesized complementary strand; 3' TTTTT single-stranded linker to array surface; dsDNA, one strand shown.
T1 sequence: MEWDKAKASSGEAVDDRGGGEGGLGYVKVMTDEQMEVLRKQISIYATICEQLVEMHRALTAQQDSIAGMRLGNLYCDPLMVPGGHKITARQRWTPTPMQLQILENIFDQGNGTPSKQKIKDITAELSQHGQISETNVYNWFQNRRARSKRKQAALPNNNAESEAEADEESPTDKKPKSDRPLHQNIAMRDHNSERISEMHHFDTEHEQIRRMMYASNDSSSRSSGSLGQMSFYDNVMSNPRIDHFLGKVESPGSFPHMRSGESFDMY
Procedure, shortened: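 The binding signal for each feature is its fluorescence intensity in arbitrary units. An Axon 4000B scanner was used to read a custom Agilent array that had been made double-stranded with Cy5-dUTP primer extension, blocked with 2% BSA, incubated at 25 °C for 1 h with 200 nM protein in PBS, 2% BSA, salmon testes DNA and 50 µM zinc acetate, and washed. The protein was an N-terminal polyhistidine–DsRed transcription factor fusion from E. coli BL21-CodonPlus, purified on Ni–NTA.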

Sequence | binding signal
CAAGATAATTACAAGTTTATAAAACAAACTACTACAGGGACGGAGTCACCTAGTGCAG | 27200 fluorescence intensity (a.u.)
CTCTTGATTGCGGCGCGACTGCGAGCGAGAGAGCTTCACGCGGAGTCACCTAGTGCAG | 20500 fluorescence intensity (a.u.)
CTCCCAAGTAAATGATTTGAAATACCCGATCTAATTATTACGGAGTCACCTAGTGCAG | 3180 fluorescence intensity (a.u.)
CATAAATCATTTCTTTTGTTTTCAAACTAAGCATATTTGACGGAGTCACCTAGTGCAG | 4540 fluorescence intensity (a.u.)
ATTAATGAACTGTGACATTTCCTTAATTTCATTTTGCTCTCGGAGTCACCTAGTGCAG | 23800 fluorescence intensity (a.u.)
TAGCTAATTTGCACCCACATGCATGTGCTTCGAGTAGTTACGGAGTCACCTAGTGCAG | 7070 fluorescence intensity (a.u.)
TTCGATTGATTGATAGTTGATTGTGTGTTTACAATTGAACCGGAGTCACCTAGTGCAG | 52600 fluorescence intensity (a.u.)
TTGATTAAATACAAAATTAATAGTCAAAGTTTTAAAAGTTCGGAGTCACCTAGTGCAG | 18200 fluorescence intensity (a.u.)
GTAAACTGCAATCAATCAGCCATTAAAATCTCATGCTCTGCGGAGTCACCTAGTGCAG | 60000 fluorescence intensity (a.u.)
ACTTATATTCTTTAACTTATGATTGGAGGTATATACTATACGGAGTCACCTAGTGCAG | 5760 fluorescence intensity (a.u.)
ACACAATCATTTATACAAAGCATATAATGGGCCTGTTCGGCGGAGTCACCTAGTGCAG | 6100 fluorescence intensity (a.u.)
CACAATCACGAATTGAAGAAAGTCCTTCATTTCACATCAACGGAGTCACCTAGTGCAG | 3660 fluorescence intensity (a.u.)
AACAGCTGATGAGTGATGATTGACAGACATCACACGCGGACGGAGTCACCTAGTGCAG | 57600 fluorescence intensity (a.u.)
AGAAATTGAACGTGATTAACGGGGAGGGCACTAGTGAGGCCGGAGTCACCTAGTGCAG | 53000 fluorescence intensity (a.u.)
CAATGATTGGACTAAAGAAAATGCTAATATTAATGGTATGCGGAGTCACCTAGTGCAG | 52300 fluorescence intensity (a.u.)
CGTCCGTCATTGATTATGCCAGATCATAGCTGTACGTCGTCGGAGTCACCTAGTGCAG | 21300 fluorescence intensity (a.u.)
TAATTTATTAATTTATTATTAGAGTATATATATTTCAAGACGGAGTCACCTAGTGCAG | 6800 fluorescence intensity (a.u.)
ACTATATAATTAAAATAGATTTCACCCGTTGCAACGCACGCGGAGTCACCTAGTGCAG | 13300 fluorescence intensity (a.u.)
AAAATTAAATGCGATCAATCAGAGCCGTCCATATCTCTGCCGGAGTCACCTAGTGCAG | 33400 fluorescence intensity (a.u.)

Sequence | binding signal
TCATTAATGATCTAATCACCAACTAAACTCCCTATCAATTCGGAGTCACCTAGTGCAG | 18200 fluorescence intensity (a.u.)
AAAAGAATAATTTATTGTCTTGTTCAGTTAATCCCTCCCTCGGAGTCACCTAGTGCAG | 3330 fluorescence intensity (a.u.)
TGTTGATTATAATTAAACACAACAAACAGACTCGAAGCAACGGAGTCACCTAGTGCAG | 48200 fluorescence intensity (a.u.)
TACTCTGATTTTGTCCATTACCAGCTGCAAATGGACCAGCCGGAGTCACCTAGTGCAG | 19300 fluorescence intensity (a.u.)
AGAGATTATTGAATATTGTTGCGATGACTTATAATCTTATCGGAGTCACCTAGTGCAG | 5070 fluorescence intensity (a.u.)
TTTAGACAGTAATTAAAGTCGAATTACATTGCATTGTTCGCGGAGTCACCTAGTGCAG | 40300 fluorescence intensity (a.u.)
CCTCTTGATTGATTGCTCGGTCGACTGATTGCTTCTTACACGGAGTCACCTAGTGCAG | 65000 fluorescence intensity (a.u.)
TTGGTTGGTTGGTTGATTGCTCGCGCCCCGCGCGGTTGCGCGGAGTCACCTAGTGCAG | 6680 fluorescence intensity (a.u.)
ATCCATGATTAACAGTTGATTACTGTAGCAAATCATGGATCGGAGTCACCTAGTGCAG | 34400 fluorescence intensity (a.u.)
TCTTGCCAACTGATTGATCGATCCTGGAAGCTTGCTGCTGCGGAGTCACCTAGTGCAG | 37900 fluorescence intensity (a.u.)
CAACACATGATTGCCGGGCTTTCTTCCCTCTCGTCCTGAGCGGAGTCACCTAGTGCAG | 32000 fluorescence intensity (a.u.)
TTTATAACATTGTTAATTGATTAGGCATGCAATGCCATATCGGAGTCACCTAGTGCAG | 32300 fluorescence intensity (a.u.)
GTATGATTAATTGAGTTTTAATTATTATAAAATTTTAAAACGGAGTCACCTAGTGCAG | 22900 fluorescence intensity (a.u.)
AGGTGTACATGATTGTTTGCTTCCTTGCTGCAGCTCGGCGCGGAGTCACCTAGTGCAG | 14100 fluorescence intensity (a.u.)
ATAATTAGATTAAAATAGATTTTACCCGTTGCAATGCACGCGGAGTCACCTAGTGCAG | 56200 fluorescence intensity (a.u.)
TAATACTTAATTAATTATATGCTAAATGCTTCTTCGTTTTCGGAGTCACCTAGTGCAG | 27300 fluorescence intensity (a.u.)
GAGCTATTGATTGATTGATTGCTGATCGCTTCCAGTTCCACGGAGTCACCTAGTGCAG | 54700 fluorescence intensity (a.u.)
GATTAGATTGATCATTGATCGATCAGTGCCATTAATTGAGCGGAGTCACCTAGTGCAG | 30900 fluorescence intensity (a.u.)
AATTTTCTTATGATTAGCATTTCTATTGCTATTAGATGATCGGAGTCACCTAGTGCAG | 8930 fluorescence intensity (a.u.)

Sequence | binding signal
AGACTATTTACAAAACTAATTACATAAATGAAAGCTAACTCGGAGTCACCTAGTGCAG | 5260 fluorescence intensity (a.u.)
GTTTCGTCTCGTAATTTACACGCAATCTGTGTAATTAGTTCGGAGTCACCTAGTGCAG | 7230 fluorescence intensity (a.u.)
TTAATTAGATGCTCATATAAATATGGTGAAACCTGCATGCCGGAGTCACCTAGTGCAG | 21500 fluorescence intensity (a.u.)
GATCAATAATTGAATATATTTTAATAATAAATTTGTCTTGCGGAGTCACCTAGTGCAG | 55500 fluorescence intensity (a.u.)
AGACTTAATTGTAACTGTGTACTACTACGAGCTTAATCAGCGGAGTCACCTAGTGCAG | 28400 fluorescence intensity (a.u.)
AGCTAATACTTAATTAATCACGCGTTAATGGACTGCTCCGCGGAGTCACCTAGTGCAG | 26700 fluorescence intensity (a.u.)
GAGTACAGATGAAATTTGTAGAAATTGGAATGGTCATGTACGGAGTCACCTAGTGCAG | 3810 fluorescence intensity (a.u.)
GACAAATTATGGCATTTTAAAATCCAAAATATGGAAAGGGCGGAGTCACCTAGTGCAG | 14600 fluorescence intensity (a.u.)
ATTATGTAAATTTTGACTAATGTTTAGTCGAAGTGCAAGTCGGAGTCACCTAGTGCAG | 8100 fluorescence intensity (a.u.)
ATTGAGTCAATCCACACTTTATTAGCACATTGGCCCACACCGGAGTCACCTAGTGCAG | 3510 fluorescence intensity (a.u.)
AAACAAACTAACATGGATTGATTTTCTATAGGATGGAGGGCGGAGTCACCTAGTGCAG | 25200 fluorescence intensity (a.u.)
ATTGTATCTAATTATTGGCAACATGGAAATTAATCTCTTGCGGAGTCACCTAGTGCAG | 9160 fluorescence intensity (a.u.)
CTTGATTTATTGATTGATTAATAAAACATTTTATTTCCAACGGAGTCACCTAGTGCAG | 56900 fluorescence intensity (a.u.)
TGCAGTGATAATTTAGGATTATTTAAGATTTGCACAGTGGCGGAGTCACCTAGTGCAG | 12500 fluorescence intensity (a.u.)
GAATTAGCTTGATTGACAGAAACAAATGGCTACAACTACACGGAGTCACCTAGTGCAG | 50600 fluorescence intensity (a.u.)
ATTAAAATTATGAAATTTTAATGATTCATTAATCTCAAGACGGAGTCACCTAGTGCAG | 14100 fluorescence intensity (a.u.)
GGCGCACTGATTGTTCATGATTGATGCAGTGATCCGGGCACGGAGTCACCTAGTGCAG | 59600 fluorescence intensity (a.u.)
TGGGCAGCAGCTTGATTTGATTGCTTCATTTATCAAGTTGCGGAGTCACCTAGTGCAG | 13600 fluorescence intensity (a.u.)
TTCCGGTTCCTGATTGCTTGCTCCACCGATTGACCGATCGCGGAGTCACCTAGTGCAG | 18100 fluorescence intensity (a.u.)
